According to PubChem BioAssay (NCATS):
Several values for one entry are separate records, joined by “and”; a condition that tells them apart may be missing. Equal values may be shown once. Inconclusive results are not listed. Activity calls are given as the source filed them. Unless noted, calls follow the shape of the full dose curve.

Assays:
[1] = biological target: Estrogen receptor (Homo sapiens) (UniProt P03372); assay: qHTS assay for small molecule agonists of estrogen receptor alpha signaling (AID 588514);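 also: 0% = vehicle only and 100% = reference agonist; nearly all actives have a fitted effect of over 70% in size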
Method in brief: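 Fluorescence from CCF4 cleavage reports ER-alpha-driven beta-lactamase expression in HEK 293 cells treated 18 hrs at 37 C. Data normalized to 17-beta-estradiol (20 nM) and DMSO, fitted to Hill equation.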

[2] = biological target: Peroxisome proliferator-activated receptor gamma (Homo sapiens) (UniProt P37231); assay: qHTS assay for small molecule antagonists of peroxisome proliferator-activated receptor gamma signaling (AID 588537; active = well fitted inhibition curve with a large enough effect in the signal ratio, with a control signal flat, not every such curve was filed as active; the % refers to the signal ratio;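 also: reporter cells co-stimulated with 50 nM rosiglitazone agonist during compound treatment; % of control where 0% means no effect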)
Method in brief: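 Read-out: CCF4 fluorescence (ex 405, em 460/530 nm) after 2 h at RT. Cells were HEK293 carrying a UAS-bla reporter and treated 16 h at 37 C with compound plus rosiglitazone (50 nM final). Normalized to rosiglitazone and DMSO.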

[3] = biological target: Vitamin D3 receptor (Homo sapiens) (UniProt P11473); assay: qHTS assay for small molecule antagonists of vitamin D receptor signaling (AID 588541);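 also: receptor activated by calcitriol during compound treatment; series mostly up to about 77 µM; % is scaled to controls: 0 for no effect and ±100 for the full control effect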
Method in brief: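 VDR-UAS-bla HEK293T cells in 2% charcoal-stripped FBS were stimulated with 1-alpha,25-dihydroxyvitamin D3 (3 nM final) plus compound for 16 h at 37 C. The beta-lactamase CCF4 readout was normalized to 50 nM agonist and DMSO, and Hill fits gave IC50.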

[4] = qHTS assay for small molecule agonists of the antioxidant response element (ARE) signaling pathway (AID 651741; active = well fitted activation curve with a large enough effect in the signal ratio; the % refers to the signal ratio; also: % of control where 0% means no effect)
Method in brief: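 HepG2 ARE-bla reporter cells, 2,000/well; 5 h settle at 37 C/5% CO2; compound pin transfer (23 nL, DMSO); 16 h at 37 C; LiveBLAzer B/G FRET substrate, 2 h RT; fluorescence intensity read.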

[5] = qHTS assay for small molecule activators of the nuclear factor-kappa B (NF-kB) signaling pathway (AID 651749; active = well fitted activation curve with a large enough effect in the signal ratio; the % refers to the signal ratio; also: series mostly up to about 77 µM; % of control where 0% means no effect); details: NF-kB-bla ME-180 cells, beta-lactamase FRET ratio, 16 h; activation: hits give high values
Method in brief: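 NF-kB-bla ME-180 cells, 2,000/well; 23 nL compound or DMSO pinned; 16 hr, 37C/5% CO2; beta-lactamase FRET read-out.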

[6] = biological target: Thyroid hormone receptor beta (Homo sapiens) (UniProt P10828); assay: qHTS assay for small molecule antagonists of thyroid hormone receptor beta signaling (AID 588547; active = well fitted inhibition curve with a large enough effect in the signal ratio, with a control signal flat, not every such curve was filed as active; the % refers to the signal ratio;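 also: cells stimulated with 0.4 nM T3 agonist during compound exposure; series mostly up to about 77 µM; % is scaled to controls: 0 for no effect and ±100 for the full control effect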); details: TR-UAS-bla HEK293, beta-lactamase ratio, antagonist mode, 18 h
Method in brief: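 TR-UAS-bla GripTite HEK293 cells in 2% charcoal/dextran FBS medium; compounds 0.59 nM to 92 uM with T3 at 0.4nM final, 18 h at 37 C. Beta-lactamase read by CCF4 fluorescence (460/530 nm); Hill fits gave IC50 and efficacy.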

[7] = biological target: Androgen receptor (Homo sapiens) (UniProt P10275); assay: qHTS assay for small molecule agonists of androgen receptor signaling (AID 588515; active = well fitted curve in the direction sought with a large enough effect in the signal ratio, with a control signal flat; the % refers to the signal ratio; also: % is scaled to controls: 0 for no effect and ±100 for the full control effect); details: AR-UAS-bla HEK293, beta-lactamase ratio, agonist 16 h; activation: hits give high values
Method in brief: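 Stimulation of an AR-responsive β-lactamase reporter in GripTite HEK293 cells was measured after 16 h compound exposure at 37 °C, via CCF4 fluorescence after 2 h RT. EC50 from Hill fits, normalized to R1881 at 30 nM.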

[8] = biological target: Androgen receptor (Homo sapiens) (UniProt P10275); assay: qHTS assay for small molecule antagonists of androgen receptor signaling (AID 588516; active = well fitted curve in the direction sought with a large enough effect in the signal ratio, with a control signal flat, not every such curve was filed as active; the % refers to the signal ratio; also: % is scaled to controls: 0 for no effect and ±100 for the full control effect)
Method in brief: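 Antagonist-mode qHTS: inhibition of R1881 (10 nM)-driven beta-lactamase expression in GripTite HEK 293 cells is measured after 16 h; values are Hill-derived IC50s normalized between R1881 and DMSO wells.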

[9] = biological target: Bile acid receptor (Homo sapiens) (UniProt Q96RI1); assay: qHTS assay for small molecule antagonists of farnesoid X receptor signaling (AID 588526); also: % is scaled to controls: 0 for no effect and ±100 for the full control effect
Method in brief: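 Antagonist mode: titrated compounds tested against chenodeoxycholic acid stimulation (normalized to 50 uM CDCA and DMSO) in GeneBLAzer HEK293T cells for 16 h. Beta-lactamase read by CCF4 fluorescence; IC50 from Hill fits.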

Estrogen receptor (Homo sapiens), sequence (P03372 whole entry, looked up): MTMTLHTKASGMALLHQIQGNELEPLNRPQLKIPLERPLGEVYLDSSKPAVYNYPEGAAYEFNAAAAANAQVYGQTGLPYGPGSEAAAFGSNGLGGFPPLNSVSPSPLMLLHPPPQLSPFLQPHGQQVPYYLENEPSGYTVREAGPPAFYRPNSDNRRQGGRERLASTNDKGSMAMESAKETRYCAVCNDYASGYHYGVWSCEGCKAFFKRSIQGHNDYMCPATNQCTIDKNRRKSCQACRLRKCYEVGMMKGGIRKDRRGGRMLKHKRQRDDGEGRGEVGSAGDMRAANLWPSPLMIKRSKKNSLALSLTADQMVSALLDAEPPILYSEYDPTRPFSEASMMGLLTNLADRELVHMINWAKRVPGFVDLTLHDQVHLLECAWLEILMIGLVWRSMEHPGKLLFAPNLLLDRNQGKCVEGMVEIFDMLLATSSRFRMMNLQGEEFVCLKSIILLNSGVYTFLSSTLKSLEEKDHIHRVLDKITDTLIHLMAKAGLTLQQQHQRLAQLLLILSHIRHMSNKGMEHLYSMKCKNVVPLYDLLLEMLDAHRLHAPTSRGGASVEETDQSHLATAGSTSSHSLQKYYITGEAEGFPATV
Vitamin D3 receptor (Homo sapiens), sequence (P11473 whole entry, looked up): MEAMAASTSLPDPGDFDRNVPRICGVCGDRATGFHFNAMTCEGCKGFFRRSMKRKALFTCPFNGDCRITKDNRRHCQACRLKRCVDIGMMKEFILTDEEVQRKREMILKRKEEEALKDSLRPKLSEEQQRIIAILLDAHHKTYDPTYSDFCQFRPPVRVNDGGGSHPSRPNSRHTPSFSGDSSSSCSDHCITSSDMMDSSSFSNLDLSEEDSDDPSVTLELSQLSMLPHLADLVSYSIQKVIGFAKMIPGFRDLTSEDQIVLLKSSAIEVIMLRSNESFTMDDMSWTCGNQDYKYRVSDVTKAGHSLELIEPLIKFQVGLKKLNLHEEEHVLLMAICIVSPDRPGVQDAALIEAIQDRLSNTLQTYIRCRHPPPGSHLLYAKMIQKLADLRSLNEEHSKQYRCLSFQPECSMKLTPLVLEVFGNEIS
Thyroid hormone receptor beta (Homo sapiens), sequence (P10828 whole entry, looked up): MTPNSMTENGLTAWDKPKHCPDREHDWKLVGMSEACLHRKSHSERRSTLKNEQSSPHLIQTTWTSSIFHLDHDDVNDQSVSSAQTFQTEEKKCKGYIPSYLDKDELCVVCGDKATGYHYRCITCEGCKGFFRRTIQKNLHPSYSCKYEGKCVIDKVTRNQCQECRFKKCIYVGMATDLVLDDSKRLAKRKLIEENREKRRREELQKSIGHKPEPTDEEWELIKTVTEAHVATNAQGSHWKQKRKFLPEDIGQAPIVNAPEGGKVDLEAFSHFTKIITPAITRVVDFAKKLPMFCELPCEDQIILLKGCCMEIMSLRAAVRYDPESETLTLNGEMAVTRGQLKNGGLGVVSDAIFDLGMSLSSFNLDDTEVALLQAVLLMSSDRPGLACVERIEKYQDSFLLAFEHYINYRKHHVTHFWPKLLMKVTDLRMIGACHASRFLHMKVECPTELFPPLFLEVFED
Peroxisome proliferator-activated receptor gamma (Homo sapiens), sequence (P37231 whole entry, looked up): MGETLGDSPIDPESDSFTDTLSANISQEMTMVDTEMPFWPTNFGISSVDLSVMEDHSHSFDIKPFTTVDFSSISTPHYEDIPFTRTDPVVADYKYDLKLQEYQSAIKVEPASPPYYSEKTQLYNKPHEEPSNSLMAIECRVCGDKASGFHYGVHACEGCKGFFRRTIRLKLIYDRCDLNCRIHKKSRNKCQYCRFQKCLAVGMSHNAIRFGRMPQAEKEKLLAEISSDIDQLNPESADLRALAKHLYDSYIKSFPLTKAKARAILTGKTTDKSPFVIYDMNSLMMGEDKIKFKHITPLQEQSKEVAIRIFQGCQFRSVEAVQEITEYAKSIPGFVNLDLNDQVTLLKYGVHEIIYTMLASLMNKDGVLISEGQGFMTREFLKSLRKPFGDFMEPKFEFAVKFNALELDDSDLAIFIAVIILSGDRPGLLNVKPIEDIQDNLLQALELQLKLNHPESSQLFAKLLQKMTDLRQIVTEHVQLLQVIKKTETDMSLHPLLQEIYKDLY
Androgen receptor (Homo sapiens), sequence (P10275 whole entry, looked up): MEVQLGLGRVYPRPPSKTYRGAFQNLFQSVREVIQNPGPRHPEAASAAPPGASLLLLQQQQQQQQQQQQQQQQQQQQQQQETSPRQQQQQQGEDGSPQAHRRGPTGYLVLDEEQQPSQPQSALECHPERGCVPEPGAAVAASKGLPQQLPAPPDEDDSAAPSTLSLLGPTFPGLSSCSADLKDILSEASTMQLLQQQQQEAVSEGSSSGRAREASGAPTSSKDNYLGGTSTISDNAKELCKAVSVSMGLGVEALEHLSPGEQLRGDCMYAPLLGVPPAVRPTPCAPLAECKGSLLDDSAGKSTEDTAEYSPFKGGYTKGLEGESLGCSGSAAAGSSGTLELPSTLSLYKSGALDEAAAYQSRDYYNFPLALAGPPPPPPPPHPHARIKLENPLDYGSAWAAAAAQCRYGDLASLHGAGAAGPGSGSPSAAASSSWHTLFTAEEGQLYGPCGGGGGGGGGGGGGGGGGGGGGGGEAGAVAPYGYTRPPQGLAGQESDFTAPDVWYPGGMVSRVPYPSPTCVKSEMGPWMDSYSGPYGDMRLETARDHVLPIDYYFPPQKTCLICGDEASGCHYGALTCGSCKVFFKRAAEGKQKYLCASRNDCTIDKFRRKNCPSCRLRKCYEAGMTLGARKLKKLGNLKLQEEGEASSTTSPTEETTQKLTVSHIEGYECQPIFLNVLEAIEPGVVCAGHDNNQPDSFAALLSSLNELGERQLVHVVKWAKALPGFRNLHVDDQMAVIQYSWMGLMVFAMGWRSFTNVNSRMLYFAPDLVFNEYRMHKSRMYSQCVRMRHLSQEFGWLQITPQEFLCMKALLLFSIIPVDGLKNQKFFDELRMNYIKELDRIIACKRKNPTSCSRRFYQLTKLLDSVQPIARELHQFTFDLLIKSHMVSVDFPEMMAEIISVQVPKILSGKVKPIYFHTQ
Bile acid receptor (Homo sapiens), sequence (Q96RI1 whole entry, looked up): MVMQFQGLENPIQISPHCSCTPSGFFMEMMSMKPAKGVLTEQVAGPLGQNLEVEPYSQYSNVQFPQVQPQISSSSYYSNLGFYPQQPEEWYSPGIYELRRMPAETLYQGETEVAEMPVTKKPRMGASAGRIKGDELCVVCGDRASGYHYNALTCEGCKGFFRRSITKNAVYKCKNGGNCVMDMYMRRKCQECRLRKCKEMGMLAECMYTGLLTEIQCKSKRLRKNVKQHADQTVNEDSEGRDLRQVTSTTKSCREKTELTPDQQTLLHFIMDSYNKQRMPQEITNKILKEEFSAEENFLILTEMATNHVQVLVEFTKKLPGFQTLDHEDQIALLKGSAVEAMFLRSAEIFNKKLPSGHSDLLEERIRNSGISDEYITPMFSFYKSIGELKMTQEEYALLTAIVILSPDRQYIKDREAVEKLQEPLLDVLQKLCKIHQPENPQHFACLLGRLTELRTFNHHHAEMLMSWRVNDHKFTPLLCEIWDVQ

COCCO
inactive: Potency [1] | Potency [2] | Potency [3] | Potency [4]

c1ccc(B(c2ccccc2)c2ccccc2)cc1
inactive: Potency [1] | Potency [2] | Potency [3] | activation [5] -3.07%

CCCCOCC(C)O (stereo not drawn)
inactive: Potency [1] | Potency [2] | activity change % (negative = inhibition) [6] -39.6% and 0.784% | activation [5] 0.734% and -0.5%

CC(C)=CCC/C(C)=C\CO
inactive: activation [7] -0.0899% | outcome [8] | Potency [2] | Potency [3] | activity change % (negative = inhibition) [6] -2.03% | Potency [4] | activation [5] -1.2%

CC(=O)CC(=O)Nc1ccccc1C
inactive: Potency [1] | Potency [3] | activity change % (negative = inhibition) [6] 7.41% | activation [5] -0.183%

CCCCCCc1ccc(N)cc1
inactive: activation [7] -4.5% | outcome [8] | Potency [2] | Potency [3] | activity change % (negative = inhibition) [6] 1.93% | activation [5] 0.791%

C[Si](C)(Cl)[Si](C)(C)Cl
inactive: activation [7] -5.2% | outcome [8] | Potency [9] | Potency [2] | Potency [3] | activity change % (negative = inhibition) [6] 6.15% | Potency [4] | activation [5] -1.24%

C/C=C/C/C=C\CCCCCCCCOC(C)=O
inactive: Potency [1] | Potency [9] | Potency [2] | Potency [3] | activity change % (negative = inhibition) [6] -5.4% | Potency [4] | activation [5] -0.792%

C=CCCCCCCCCCCCC
inactive: activation [7] -5.69% | outcome [8] | Potency [9] | Potency [2] | Potency [3]

CC1(C)CC(OC(=O)CCCCCCCCC(=O)OC2CC(C)(C)NC(C)(C)C2)CC(C)(C)N1
inactive: Potency [1] | Potency [3] | activation [5] 2.54%

CCCCCCCCCCCCCCCCCC#N
inactive: Potency [1] | Potency [2] | activity change % (negative = inhibition) [6] 11.1% | Potency [4] | activation [5] -1.03%

C=C(C)C(=O)OCC[N+](C)(C)C
inactive: activation [7] 0.258% | outcome [8] | Potency [2] | Potency [3] | activity change % (negative = inhibition) [6] 5.25% | Potency [4]

CC1(C)C(=O)N(Br)C(=O)N1Br
inactive: activation [7] -9.37% | outcome [8] | Potency [9] | Potency [2] | activity change % (negative = inhibition) [6] 6.14%
